Results published in the OligoGym collection.

What follows are sequences tested against PPIA (assay: pooled miR-30 sensor sort-seq; sequence = guide strand). Settings: shRNA.
Also: reference of the scale not given here.

Row | Sequence | sensor-assay potency score (higher = more potent)
1 | TTGCTGGTCTTGCCATTCCTGG | -1.6
2 | TAACCAAATCCTTTCTCTCCAG | -0.631
3 | TTTCACTTTGCCAAACACCACA | -0.879

What follows are sequences tested against PPIF in the same assay as above. Settings: shRNA.

Row | Sequence | sensor-assay potency score (higher = more potent)
4 | TAGCCATGGACAGGACACCTGG | -1.46
5 | TAAACAGGTATTAGAGTCCTTT | -0.324
6 | TTCAGCTCCAGCACCACGCGGC | -0.501
7 | TTAAACAGGTATTAGAGTCCTT | -0.0918
8 | TGTGATGACAATCTTCTTGGAT | 0.322
9 | TTTCACTTCTAGTCAATCTTGT | 0.721
10 | TGACCGAACACAACATGCTTGC | -0.464
11 | TCTGTGATGACAATCTTCTTGG | 0.0684
12 | TTCACTTCTAGTCAATCTTGTT | -0.0767
13 | TTCTATTTTCTTCACGACGTCC | -0.712
14 | TAGGAAGACAATATTAAACAGG | -0.559
15 | TATTTTCTTCACGACGTCCATG | -0.975
